# Test results: PubChem BioAssay
# Where “and” joins values, the source holds several entries; their conditions need not be identical. Equal values may be shown once. Calls of active or inactive are those of the source. Unless noted, the rule behind the calls is not given here.
# How the values were obtained:
# [1] = system: XIP peptide (Xip251-270) binding; assay: small-molecule binders of XIP peptide, primary screen, biochemical, small-molecule microarray, fluorescence 635/667 nm, 0.1 µg/mL protein (AID 1182); details: fluorescent protein binding, 635 nm; higher = more signal, called active from +8 up or from −8 down unless noted
# XIP peptide (Xip251-270) = assay: small-molecule binders of XIP peptide, primary screen, biochemical, small-molecule microarray, fluorescence 635/667 nm, 0.5 µg/mL protein (AID 1183); details: small-molecule microarray binding, fluorescence 635 nm; higher = more signal
# [2] = Plasmodium falciparum growth inhibition, primary screen, strain 3D7, DAPI fluorescence, 100 nL (AID 1184);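 note: parasites grown inside human red blood cells in medium with human serum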; details: P. falciparum 3D7 growth, 3 d, higher = more signal
# [3] = target: Homeobox protein Hox-A13 (Mus musculus) (UniProt Q62424); assay: inhibitors of HoxA13-DNA binding, primary screen, biochemical, fluorescence polarization, labeled oligonucleotide (AID 1185); details: 15 min; higher = more signal, called active from +8 up or from −8 down unless noted
# Homeobox protein Hox-A13 (Mus musculus), sequence (Q62424 whole entry, looked up): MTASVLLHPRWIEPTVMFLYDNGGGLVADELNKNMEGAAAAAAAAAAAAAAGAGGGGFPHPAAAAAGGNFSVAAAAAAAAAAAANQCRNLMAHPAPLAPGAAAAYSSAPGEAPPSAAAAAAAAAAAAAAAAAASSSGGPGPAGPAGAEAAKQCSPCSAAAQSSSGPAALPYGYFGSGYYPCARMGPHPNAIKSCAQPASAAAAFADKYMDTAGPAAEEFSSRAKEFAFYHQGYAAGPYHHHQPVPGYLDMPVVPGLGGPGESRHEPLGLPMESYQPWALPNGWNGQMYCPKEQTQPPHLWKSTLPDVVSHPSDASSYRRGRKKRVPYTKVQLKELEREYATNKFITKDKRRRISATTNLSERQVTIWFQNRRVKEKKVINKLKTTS
# [4] = inhibitors of hydroxyurea-induced Chk1 phosphorylation, primary screen, imaging, HeLa, phospho-Chk1 antibody, percent positive cells (AID 1186); details: hydroxyurea-induced phospho-Chk1 immunofluorescence imaging, higher = more signal
# [5] = inhibitors of hydroxyurea-induced Chk1 phosphorylation, primary screen, imaging, HeLa, phospho-Chk1 nuclear intensity (AID 1187); details: hydroxyurea-induced phospho-Chk1 immunofluorescence imaging, higher = more signal
SMILES,composite z-score [1],composite z-score (XIP peptide (Xip251-270)),z-score [2],z-score [3],z-score [4],z-score [5]
C[C@@H]1OC=C2[C@@H](O)[C@H]3O[C@H]3C(=O)[C@]23[C@H]1[C@H]1C2=C([C@@H](O)[C@H]4O[C@H]4C2=O)[C@@H]3O[C@@H]1C,-0.496 (inactive),-0.465,0.487,-0.299 (inactive),–,–
COC(=O)NCC=Cc1nc(CCC=CC(=O)O[C@H]2CC3CC(=O)O[C@@H](C=CCC(C)C)C[C@@H]4CC[C@H](C)[C@@H](C[C@@H](OC)C[C@H](C2)O3)O4)co1,0.0433 (inactive),-1,-1.65,-2.54 (inactive),–,–
COC(=O)C1(C)C=C2C(=C(C)C(=O)C2C)CN1 (stereo not given),-0.309 (inactive),-0.628,-1.06,-3.26 (inactive),0.414 (inactive),0.354 (inactive)
CC1N(P(=O)(c2ccccc2)c2ccccc2)CC(O)(c2ccccc2)CC12CC2 (stereo not given),0.51 (inactive) and -0.0366 (inactive),0.547 and 0.382,0.2 and -0.527,-3.23 (inactive) and -3.55 (inactive),0.694 (inactive) and 0.475 (inactive),0.608 (inactive) and 0.341 (inactive)
COC(=O)[C@H]1[C@H](c2ccccc2)C(=O)[C@]2(O)c3ccccc3O[C@@]12c1ccccc1,-0.013 (inactive),0.364,0.332,-0.116 (inactive),–,–
CCCC[C@@H]1C[C@H]1[C@@H](NP(=O)(c1ccccc1)c1ccccc1)c1ccc(Cl)cc1,0.156 (inactive),-0.337,0.0345,-2.17 (inactive),0.368 (inactive),0.316 (inactive)
CN1CCc2nc(CO)c(CO)cc2C1,-0.102 (inactive),-0.446,-0.221,-0.184 (inactive),–,–
c1ccc(-c2cc3c(nc2-c2ccccc2)CCNC3)cc1,0.236 (inactive),0.0762,-0.295,-0.372 (inactive),–,–
C[C@@H]1Cc2c(cnc3c2CN(C)CC3)CO1,-0.422 (inactive),0.188,-0.0396,-2.8 (inactive),–,–
OCc1ccc(C2=CC(C3CC3)N(Cc3sc4ccccc4c3Cl)CC2)cc1 (stereo not given),1.51 (inactive),0.625,-3.04,3.12 (inactive),-0.6 (inactive),-0.744 (inactive)
COC(=O)[C@H]1C(=O)c2ccccc2O[C@@](C(=O)OC)(c2ccccc2)[C@@H]1c1ccccc1,0.107 (inactive),0.191,-1.6,-0.6 (inactive),–,–
CN1CCC(c2ccc(CO)cc2)=CC1C1CC1 (stereo not given),-0.809 (inactive),0.005,-0.0622,-1.39 (inactive),0.738 (inactive),0.657 (inactive)
OCc1ccc(C2=CC(c3cccs3)N(Cc3cccc(OC(F)(F)F)c3)CC2)cc1 (stereo not given),0.209 (inactive),-0.0913,-3.09,-1.91 (inactive),-0.308 (inactive),-0.44 (inactive)
CCc1cc2c(nc1CC)CCN(CCC(C)=NOC)C2,0.341 (inactive),-0.0832,-1.21,-3.29 (inactive),–,–
COC(=O)[C@H]1[C@@H](O)[C@@]2(O)c3c(OC)cc(OC)cc3O[C@@]2(c2ccc(OC)cc2)[C@@H]1c1ccccc1,-0.119 (inactive),0.914,-1.26,-0.0317 (inactive),–,–
CCCC=C(CCC)[C@@H](NP(=O)(c1ccccc1)c1ccccc1)c1ccccc1,0.147 (inactive),0.158,-0.81,-1.64 (inactive),0.17 (inactive),0.404 (inactive)
C=C(CC1(CNP(=O)(c2ccccc2)c2ccccc2)CC1)c1ccccc1,1.26 (inactive),0.651,-0.176,-2.28 (inactive),-0.462 (inactive),-0.427 (inactive)
COc1cc2c(cc1O)C(C)N(C)CC2 (stereo not given),-0.191 (inactive),0.229,-0.563,-0.569 (inactive),-0.0732 (inactive),0.363 (inactive)
C[C@H]1O[C@H]2C3=C(C(=O)[C@@H]4O[C@@H]4[C@@H]3O)[C@@H]1[C@@H]1[C@@H](C)OC=C3[C@@H](O)[C@H]4O[C@H]4C(=O)[C@]312,-0.7 (inactive),0.938,-1.58,-0.276 (inactive),–,–
C=C(CC1(C(C)NP(=O)(c2ccccc2)c2ccccc2)CC1)c1ccccc1 (stereo not given),-0.131 (inactive),0.858,-1.1,-5.49 (inactive),0.137 (inactive),0.321 (inactive)
